Experimental data as given in PubChem BioAssay.
The source made the active and inactive calls.

Legend:
[1] = A549 cell viability effects, profiling panel, calcein-AM fluorescence, 48 h, basal (AID 1162); conditions: higher = more signal
[2] = adipocyte viability effects, profiling panel, cell-based, 3T3-L1 adipocytes, calcein-AM fluorescence, 48 h, basal (AID 1163); conditions: 3T3-L1 adipocytes viability, higher = more signal
[3] = HepG2 cell viability effects, profiling panel, calcein-AM fluorescence, 48 h, basal (AID 1164); conditions: higher = more signal
[4] = MM1S cell viability effects, profiling panel, calcein-AM fluorescence, 48 h, basal (AID 1165); conditions: higher = more signal;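 also: viability of MM1S multiple myeloma cells under basal unstimulated conditions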
[5] = basal RPMI8226 viability, no added stimulus, profiling panel, cell-based, calcein-AM fluorescence, 48 h, PK04 Diversity Set (AID 1166); conditions: RPMI8226 myeloma viability, higher = more signal;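 also: cells grown under basal conditions without added stimulus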
[6] = basal HepG2 mitochondrial membrane potential changes, profiling panel, cell-based, JC-1 fluorescence, 24 h, 100 nL compound (AID 1167); conditions: higher = more signal
[7] = basal 3T3-L1 adipocyte mitochondrial potential changes, profiling panel, cell-based, JC-1 fluorescence, 3T3-L1 adipocytes, 24 h, 100 nL compound (AID 1168); conditions: JC-1 mitochondrial fluorescence, higher = more signal, called active from +8 up or from −8 down
[8] = basal RPMI8226 mitochondrial membrane potential changes, profiling panel, cell-based, JC-1 fluorescence, 24 h, 100 nL compound (AID 1169); conditions: RPMI8226 myeloma, JC-1 mitochondrial potential fluorescence, higher = more signal
[9] = basal MM1S mitochondrial membrane potential changes, profiling panel, cell-based, JC-1 fluorescence, 24 h, 100 nL compound (AID 1170); conditions: higher = more signal
[10] = A549 lung cancer cell viability effects, profiling panel, resazurin fluorescence, 24 h, PK04 Diversity Set (AID 1171); conditions: higher = more signal, called active from +8 up or from −8 down
Also: test concentration not given here.

SMILES	z-score [1]	z-score [2]	z-score [3]	z-score [4]	z-score [5]	z-score [6]	z-score [7]	z-score [8]	z-score [9]	z-score [10]
CC(CCN1CCc2nc(-c3ccccc3)c(-c3ccccc3)cc2C1)=NOC(C)CN1CCCc2nc(C)c(C)cc21 (stereo not given)	1.23	0.301	0.69	-2.9	-0.616	6.43	-1.28 (inactive)	-0.866	-0.881	0.289 (inactive)
COC(=O)CC=C[C@@H](C)[C@@H](C=NOC[C@@H](C)[C@H](OCc1ccccc1)C(C)C)OC	-0.37	-0.0404	-0.0472	-0.18	-0.991	0.0695	-1.61 (inactive)	-0.151	-0.93	-0.891 (inactive)
CC(CCN1CCc2nc(-c3ccccc3)c(-c3ccccc3)cc2C1)=NO[C@H](C)c1cn([C@H](CO)Cc2ccccc2)nn1	0.75	0.23	0.603	-1.31	0.163	2.57	-1.49 (inactive)	1.02	0.428	-0.167 (inactive)
CCOC(=O)[C@H](CC(C)C)NC(=O)CCC1CC(OC(=O)NCc2ccc3c(c2)OCO3)CC2(CCCC(COC(=O)NCCc3ccc(Cl)cc3)O2)O1 (stereo not given in full)	0.0432	-0.179	0.0309	-0.986	0.415	-0.253	0.526 (inactive)	-0.966	-0.238	0.39 (inactive)
CC1(C)O[C@H]2OC([C@H](O)CON3C(=O)c4ccccc4C3=O)[C@H](O)[C@H]2O1 (stereo not given in full)	0.23	0.0217	0.0029	-0.963	-0.486	-0.249	-0.143 (inactive)	-0.484	0.658	0.368 (inactive)
CC(CCC(=O)OC[C@H]1O[C@H](C#Cc2ccccc2)C=C[C@@H]1Oc1ccc(C)cc1)=NO[C@H](C)c1cn([C@@H]2COC[C@H]2O)nn1	1.28	0.0119	0.669	-1.57	-2	-0.662	-4.6e-05 (inactive)	-0.072	-1.1	-1.25 (inactive)
COc1ccc(O[C@H]2C=C[C@@H](c3ccccc3)O[C@@H]2CON=C2c3cc(OC)ccc3O[C@H](c3cccc(OC)c3)[C@H]2O)cc1	0.344	-1.17	0.189	-0.0952	-1.04	0.422	-2.37 (inactive)	-0.326	-0.0381	-0.142 (inactive)
CCCNC(=O)OC[C@H]1O[C@H](CCON=C[C@@H](C)[C@H](OCc2ccccc2)C(C)C)C=C[C@@H]1Oc1ccc(OC)cc1	0.544	-0.0223	1.72	0.0415	-0.0657	0.479	0.024 (inactive)	0.499	-0.627	0.743 (inactive)
CC(C)=NO[C@@H](C)c1cn([C@H](CO)Cc2ccccc2)nn1	0.308	0.343	1.17	0.182	-0.428	0.614	0.0209 (inactive)	0.386	0.514	-1.35 (inactive)
COC(=O)C1=C(C)N(Cc2ccccc2)C2=C3C(=O)OCC[C@@H]3[C@@](O)(C(=O)OC)C(=O)N2[C@@H]1c1ccccc1	1.62	-0.792	0.24	0.489	-0.755	1.85	-1.11 (inactive)	-0.391	-0.91	0.56 (inactive)
CC(=O)OC[C@H]1O[C@H](CC=NOC[C@@H](O)[C@H]2O[C@@H]3OC(C)(C)O[C@@H]3[C@H]2O)C=C[C@@H]1OC(C)=O	0.873	-1	-0.188	0.494	-0.594	0.218	0.555 (inactive)	0.632	-0.527	0.0766 (inactive)
CC(C)[C@@H](OCc1ccccc1)[C@H](C)C=NO[C@H](C)c1cn([C@@H]2COC[C@H]2O)nn1	0.569	-0.478	-0.0131	0.0238	-0.0081	-0.479	-0.98 (inactive)	0.608	-0.601	-0.516 (inactive)
CCCNC(=O)OC[C@H]1O[C@H](CCON=C2C[C@@H](O)[C@@H](O)[C@@H]3[C@@H]4C(=O)N(CC)C(=O)[C@@H]4CC[C@@H]23)C=C[C@@H]1Oc1ccc(OC)cc1	0.778	0.206	-0.652	-1.61	0.141	-1.18	-0.245 (inactive)	0.195	-0.39	-0.454 (inactive)
CCOC(=O)[C@H](CC(C)C)NC(=O)CCC1CC(OC(=O)NCCc2ccc(F)cc2)CC2(CCCC(COC(=O)NCc3cccc(C(F)(F)F)c3)O2)O1 (stereo not given in full)	-0.366	-0.289	-0.581	-3.37	0.277	-0.471	-0.512 (inactive)	0.652	-0.0831	-0.209 (inactive)
CCCC[C@H]1CN2[C@@H](CC[C@@H](C)[C@@H]2c2ccc(Br)cc2)C(=O)O1	0.214	0.544	-0.189	-0.256	-0.238	0.13	-0.206 (inactive)	-0.221	0.94	0.8 (inactive)
CC(C)CON=C1C[C@@H](O)[C@@H](O)[C@@H]2[C@@H]3C(=O)N(C(C)(C)C)C(=O)[C@@H]3CC[C@@H]12	-0.502	1.07	-0.337	0.086	-0.289	-0.0218	0.174 (inactive)	-0.865	0.342	-0.288 (inactive)
